Results reported in PubChem BioAssay.
Activity calls are given as the source filed them. Unless noted, no rule for the calls is given here.

How the values were obtained:
[1] = system: XIP peptide (Xip251-270) binding; assay: small-molecule binders of XIP peptide, primary screen, biochemical, small-molecule microarray, fluorescence 635/667 nm, 0.1 µg/mL protein (AID 1182); details: fluorescent protein binding, 635 nm, higher = more signal, called active from +8 up or from −8 down
XIP peptide (Xip251-270) = assay: small-molecule binders of XIP peptide, primary screen, biochemical, small-molecule microarray, fluorescence 635/667 nm, 0.5 µg/mL protein (AID 1183); details: small-molecule microarray binding, fluorescence 635 nm; higher = more signal
[2] = Plasmodium falciparum growth inhibition, primary screen, strain 3D7, DAPI fluorescence, 100 nL (AID 1184);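 also: parasites grown inside human red blood cells in medium with human serum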; details: P. falciparum 3D7 growth, 3 d, higher = more signal
[3] = target: Homeobox protein Hox-A13 (Mus musculus) (UniProt Q62424); assay: inhibitors of HoxA13-DNA binding, primary screen, biochemical, fluorescence polarization, labeled oligonucleotide (AID 1185); details: 15 min, higher = more signal, called active from +8 up or from −8 down
Homeobox protein Hox-A13 (Mus musculus), sequence (Q62424 whole entry, looked up): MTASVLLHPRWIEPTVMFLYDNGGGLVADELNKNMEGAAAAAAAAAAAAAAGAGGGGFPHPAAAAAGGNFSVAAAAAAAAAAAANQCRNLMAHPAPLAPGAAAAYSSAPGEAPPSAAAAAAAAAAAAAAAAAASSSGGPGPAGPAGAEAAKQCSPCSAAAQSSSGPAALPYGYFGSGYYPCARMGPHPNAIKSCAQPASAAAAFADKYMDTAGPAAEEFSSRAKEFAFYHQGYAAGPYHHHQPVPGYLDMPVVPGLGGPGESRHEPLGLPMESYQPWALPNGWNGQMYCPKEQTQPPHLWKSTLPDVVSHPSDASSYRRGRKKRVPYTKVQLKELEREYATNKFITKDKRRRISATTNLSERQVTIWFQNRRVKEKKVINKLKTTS

[4] = inhibitors of hydroxyurea-induced Chk1 phosphorylation, primary screen, imaging, HeLa, phospho-Chk1 antibody, percent positive cells (AID 1186); details: hydroxyurea-induced phospho-Chk1 immunofluorescence imaging, higher = more signal
[5] = inhibitors of hydroxyurea-induced Chk1 phosphorylation, primary screen, imaging, HeLa, phospho-Chk1 nuclear intensity (AID 1187); details: hydroxyurea-induced phospho-Chk1 immunofluorescence imaging, higher = more signal

Compound | composite z-score [1] | composite z-score (XIP peptide (Xip251-270)) | z-score [2] | z-score [3] | z-score [4] | z-score [5]
COCCOC(=O)N1C(=O)[C@@]2(c3cc(C#Cc4ccc(OC)cc4)ccc31)[C@H](c1ccc(OCCO)cc1)N1[C@H](c3ccccc3)[C@H](c3ccccc3)OC(=O)[C@H]1[C@@H]2C(=O)Nc1nc2ccccc2s1 | 0.968 (inactive) | 0.414 | -0.817 | 1.31 (inactive) | -0.007 (inactive) | 0.254 (inactive)
CCCNC(=O)[C@@]1(Sc2ccc(C)cc2)CC(=O)N(C2CCCCC2)[C@@H]1c1ccc(CO)cc1I | 0.398 (inactive) | 0.372 | -0.688 | -4.72 (inactive) | 0.493 (inactive) | 0.252 (inactive)
[N-]=[N+]=Nc1ccccc1C[C@@]1(C(=O)O)N=C(c2ccc(OCCCO)cc2)O[C@@H]1c1ccccc1N=[N+]=[N-] | 0.0588 (inactive) | 0.736 | -1.74 | -5.17 (inactive) | -0.267 (inactive) | -0.317 (inactive)
O=C1OCCC/C=C\[C@H]2OC34C=CCN(c5ccc6ccccc6c5)C(=O)[C@H]3N(CCCO)C(=O)[C@@H]4C12 (some centres undefined) | 0.0317 (inactive) | 0.481 | 0.267 | -5.72 (inactive) | 1.41 (inactive) | 0.656 (inactive)
Cc1nc2cc(Br)ccc2c(=O)n1Cc1cccc(O)c1 | 0.651 (inactive) | 0.529 | -0.563 | 0.464 (inactive) | 0.18 (inactive) | 0.257 (inactive)
COC(=O)[C@@]1(Cc2ccc(F)cc2)[C@H]2c3cc(C(=O)N4CCCC4)n(C)c3C[C@H]2CN1C(=O)c1ccccc1 | 0.125 (inactive) | 0.664 | -0.37 | -6.1 (inactive) | -0.0152 (inactive) | 0.504 (inactive)
C=C(CCCC)C(=O)CC[C@H](OC(=O)c1ccccc1-c1ccccc1C(=O)O)c1ccccc1OCCO | 0.267 (inactive) | 0.0422 | -2.61 | -5.63 (inactive) | -0.309 (inactive) | -0.102 (inactive)
C=C(/C(=C/C[C@@H](OC(=O)c1ccncc1)c1cccc(OCCO)c1)c1cnc2ccccc2c1)C(C)C | 0.601 (inactive) | 0.602 | -2.88 | -4.48 (inactive) | 0.242 (inactive) | 0.258 (inactive)
COCCOC(=O)N1C(=O)[C@@]2(c3cc(C#CC4(O)CCCCCC4)ccc31)[C@H](c1ccc(OCCO)cc1)N1[C@H](c3ccccc3)[C@H](c3ccccc3)OC(=O)[C@H]1[C@@H]2C(=O)Nc1nc2ccccc2s1 | 0.284 (inactive) | 0.78 | -0.726 | 1.07 (inactive) | 0.218 (inactive) | 0.561 (inactive)
CCC(CC)C(O)C1C=CC2C(=O)N(c3ccccc3)C(=O)C2N1Nc1ccc([N+](=O)[O-])cc1 (centres undefined) | 0.39 (inactive) | 0.493 | 1.38 | -3.49 (inactive) | -0.37 (inactive) | -1.56 (inactive)
COCCCNC(=O)[C@@]1(c2ccc([N+](=O)[O-])cc2)CC(=O)N(CC23CC4CC(CC(C4)C2)C3)[C@@H]1c1ccc(CO)cc1I | 1.15 (inactive) | 0.383 | -1.13 | -4.38 (inactive) | 0.568 (inactive) | 0.885 (inactive)
C=C(CCCC)C(=O)CC[C@@H](OC(=O)c1cccnc1)c1ccc(OCCO)cc1 | 0.408 (inactive) | 0.713 | -2.28 | -3.82 (inactive) | 1.27 (inactive) | 1.21 (inactive)
Cc1ccccc1C(O)C1C=CC2C(=O)N(c3ccccc3)C(=O)C2N1Nc1ccc([N+](=O)[O-])cc1 (centres undefined) | 1.61 (inactive) | 0.618 | -0.42 | -3.91 (inactive) | -0.0666 (inactive) | -0.614 (inactive)
C=C(/C(=C/C[C@H](OC(=O)c1ccncc1)c1cccc(OCCO)c1)c1cnc2ccccc2c1)C(C)C | 0.0082 (inactive) | 0.67 | -1.42 | -5.01 (inactive) | 0.654 (inactive) | 0.212 (inactive)
C=CCC(OC(C)=O)[C@@H]1[C@@H](N(Cc2ccc(-c3cccc(C(F)(F)F)c3)o2)C(=O)Cc2ccc(OC)cc2)c2cc(OCCCO)ccc2N1C(=O)Cc1ccc2ccccc2c1 (some centres undefined) | 0.0389 (inactive) | 0.625 | -2.17 | -1.9 (inactive) | 0.162 (inactive) | 0.375 (inactive)
C=CCC(OC(C)=O)[C@@H]1[C@@H](N(Cc2cccc3ccccc23)C(=O)c2ccc(-c3ccccc3)cc2)c2cc(OCCCO)ccc2N1C(=O)c1ccc(-c2ccccc2)cc1 (some centres undefined) | -0.303 (inactive) | -0.811 | 0.579 | -1.17 (inactive) | 0.492 (inactive) | 0.0424 (inactive)
Nc1cc(Br)ccc1C(=O)O | 0.513 (inactive) | -0.244 | 1.1 | 0.686 (inactive) | 0.132 (inactive) | 0.343 (inactive)

Compound | composite z-score [1] | composite z-score (XIP peptide (Xip251-270)) | z-score [2] | z-score [3] | z-score [4] | z-score [5]
[N-]=[N+]=Nc1ccccc1C[C@]1(C(=O)NCc2ccccc2)COC(c2ccc(OCCCO)cc2)=N1 | 0.261 (inactive) | 0.651 | -2.38 | -5.36 (inactive) | -0.364 (inactive) | -0.571 (inactive)
COc1ccc([Si](C)(C)[C@H]2[C@H](CCO)O[C@@]3(C(=O)N(Cc4ccccc4)c4ccc(N5C(=O)c6ccccc6Oc6ccccc65)cc43)[C@@H]2C)cc1 | 0.823 (inactive) | 0.601 | -1.75 | -1.76 (inactive) | 0.564 (inactive) | -0.608 (inactive)
COC(=O)C1=CC(CCCO)=CC(C)N(Cc2cccc(OC(F)(F)F)c2)C=C1C(=O)OC (centres undefined) | 0.0257 (inactive) | 0.526 | -1.12 | -7.74 (inactive) | -0.249 (inactive) | -0.655 (inactive)
[N-]=[N+]=NCc1ccccc1[C@H]1OC(c2ccc(OCCCO)cc2)=N[C@@]1(CCS(=O)(=O)c1ccccc1)C(=O)NCc1ccccc1 | -0.165 (inactive) | 0.68 | -2.28 | -0.495 (inactive) | -0.189 (inactive) | 0.283 (inactive)
COc1ccc([Si](C)(C)[C@@H]2[C@@H](CC(=O)N3Cc4ccccc4C[C@H]3CO)O[C@]3(C(=O)N(c4ccccc4)c4ccccc43)[C@H]2C)cc1 | 3.93 (inactive) | 0.546 | -2.38 | -4.85 (inactive) | -0.0103 (inactive) | -0.192 (inactive)
O=C1NC(=O)C2C1C=CC(C(O)c1ccccn1)N2Nc1ccc(Cl)cc1Cl (centres undefined) | 0.628 (inactive) | 0.326 | 0.358 | -4.45 (inactive) | -0.133 (inactive) | -0.18 (inactive)
C=C(/C(=C/C[C@H](OC(=O)c1ccncc1)c1ccccc1OCCO)c1cnc2ccccc2c1)C(C)C | -0.0266 (inactive) | 0.615 | -2.96 | -4.2 (inactive) | 0.39 (inactive) | 0.0188 (inactive)
COc1ccc([Si](C)(C)[C@@H]2[C@@H](CCn3cc([C@H](O)c4ccccc4)nn3)O[C@]3(C(=O)N(c4ccccc4)c4ccccc43)[C@H]2C)cc1 | -0.17 (inactive) | 0.559 | -1.73 | -3.01 (inactive) | -0.431 (inactive) | -0.361 (inactive)
O=C1[C@@]23C=C(Br)[C@H](C[C@@H]2COC3)[C@@]12CO2 | -0.0944 (inactive) | 0.0556 | 2.53 | 0.786 (inactive) | 0.854 (inactive) | 0.352 (inactive)
CCOC(=O)C1=C[C@@H](C(C)(C)C)N(S(=O)(=O)c2ccc(C)cc2)[C@H]1c1cccc(Cl)c1 | -0.248 (inactive) | 0.765 | -2.08 | 0.0204 (inactive) | 0.347 (inactive) | -0.136 (inactive)
CN(C)CCCNC(=O)[C@@H]1c2ccccc2C(=O)N(C2CCCCC2)[C@H]1c1ccc(CO)cc1 | 2.33 (inactive) | 0.834 | -1.99 | 1.8 (inactive) | 0.208 (inactive) | 0.393 (inactive)
O=C(NCCN1CCOCC1)[C@@H]1c2ccccc2C(=O)N(Cc2ccccc2)[C@H]1c1ccc(CO)cc1 | -0.181 (inactive) | -0.314 | 0.681 | -3.79 (inactive) | -0.697 (inactive) | -0.974 (inactive)
CN(C)CCCCNC(=O)[C@H]1C[C@H]2C(=O)N[C@@H](CCCC[N+](C)(C)C)C(=O)N2[C@H]1c1ccc(O)cc1 | -0.0941 (inactive) | 0.674 | -0.449 | -3.64 (inactive) | -1.31 (inactive) | -0.989 (inactive)
CCCNC(=O)[C@@]1(C)c2ccccc2C(=O)N(Cc2ccccc2)[C@H]1c1ccc(CO)cc1 | 0.952 (inactive) | 0.355 | -0.804 | -1.91 (inactive) | -0.558 (inactive) | -0.579 (inactive)
COc1cc(NN2C(C(O)c3ccccc3)C=CC3C(=O)N(C)C(=O)C32)cc(OC)c1OC (centres undefined) | 0.561 (inactive) | 0.346 | -0.312 | -3.23 (inactive) | -0.36 (inactive) | -0.516 (inactive)
C=CCOC(=O)[C@H]1[C@@H]2C(=O)O[C@@H](c3ccccc3)[C@@H](c3ccccc3)N2[C@@H](c2ccc(OCCOC(=O)[C@H]3C[C@H]4C(=O)N[C@@H](CCCCNC(C)=O)C(=O)N4[C@H]3c3cccc(OCCO)c3)cc2)[C@]12C(=O)Nc1ccc(I)cc12 | 0.996 (inactive) | 0.68 | -1.61 | 2.36 (inactive) | -0.138 (inactive) | 0.239 (inactive)
CC(C)CNC(=O)[C@@]1(c2ccc([N+](=O)[O-])cc2)CC(=O)N(C2CCCCC2)[C@@H]1c1ccc(CO)cc1 | 0.32 (inactive) | 0.104 | -0.672 | -2.24 (inactive) | 0.0803 (inactive) | 0.515 (inactive)
